Consider 18 compounds from PubChem BioAssay (Tox21).

“And” between values parts separate entries of the source, which are not always exact repeats. Identical values can stand only once. Inconclusive results are not listed. Where a structure was tested more than once in an assay, its records may differ in their call. The source made the active and inactive calls. Calls come from the whole dose curve; as a rule, active = well fitted curve in the direction sought with a large enough effect in the repeat runs; inconclusive = weak or mixed curves; inactive = no such curve, though single readings can be large; an effect the other way counts as inactive or inconclusive.

The nature of experiment [1]: A CellTox Green Cytotoxicity Assay to monitor cytotoxicity in HepG2 cells - 0 hour (AID 1224882). Note: nearly all actives have a fitted effect of over 35% in size. The gist of the method:
(§1)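 HepG2, 600 cells/well premixed w/ CellTox Green; 5 h settle, 37 C/5% CO2; pintool cpd add (DMSO); 37 C, 40 h; fluorescence read at 0, 8, 16, 24, 32, 40 h.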

Experiment [2] in a line: A CellTox Green Cytotoxicity Assay to monitor cytotoxicity in HepG2 cells - 32 hour (AID 1224883). Note: nearly all actives have a fitted effect of over 50% in size. Note: potency is the fitted concentration of half-maximal effect. Summed up:
as §1

The nature of experiment [3]: A CellTox Green Cytotoxicity Assay to monitor cytotoxicity in HEK293 cells - 8 hour (AID 1224884). Note: nearly all actives have a fitted effect of over 35% in size. The gist of the method: (§2)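 Read-out: fluorescence of a cell-impermeant cyanine dye staining DNA of dead cells, proportional to cytotoxicity. HEK293, 600 cells/well with reagent, compound (23 nL DMSO) added after 5 h; reads at 0, 8, 16, 24, 32, 40 h.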
Experiment [4] in a line: qHTS RealTime-Glo MT Cell Viability Assay in HepG2 cells - 16 hour (AID 1224885). Note: nearly all actives have a fitted effect of over 50% in size. Summed up: (§3)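 Real-time, nonlytic viability: 600 HepG2 cells/well mixed with NanoLuc enzyme plus prosubstrate; 5 h settle, compound (DMSO) added by pintool; luminescence monitored over 40 h at 37 C.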
Experiment [5] can be described thus: qHTS RealTime-Glo MT Cell Viability Assay in HEK293 cells - 24 hour (AID 1224886). Note: nearly all actives have a fitted effect of over 50% in size. Note: potency is the fitted concentration of half-maximal effect. The gist of the method:
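Cells + reagent dispensed (600 cells/well, HEK293) → 5 h at 37 C/5% CO2 → 23 nL compound in DMSO pinned → 40 h at 37 C → luminescence read at 0, 8, 16, 24, 32, 40 h.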

Experiment [6] can be described thus: qHTS RealTime-Glo MT Cell Viability Assay in HEK293 cells - 8 hour (AID 1224887). Note: nearly all actives have a fitted effect of over 50% in size. Note: potency is the fitted concentration of half-maximal effect. The gist of the method:
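Luminescence readout at each listed time point; HEK293, 600 cells/well, RealTime-Glo MT reagent added with cells; compounds pinned (23 nL in DMSO) after 5 h at 37 C; continuous culture at 37 C.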
In general terms: In qHTS, concentration-response curves come from the screen itself.

Experiment [7] is described as follows: A CellTox Green Cytotoxicity Assay to monitor cytotoxicity in HEK293 cells - 16 hour (AID 1224888). Note: nearly all actives have a fitted effect of over 35% in size. Summed up: as §2
Experiment [8] can be described thus: qHTS RealTime-Glo MT Cell Viability Assay in HepG2 cells - 0 hour (AID 1224889). Note: nearly all actives have a fitted effect of over 50% in size. Summed up: as §3
Experiment [9] can be described thus: A CellTox Green Cytotoxicity Assay to monitor cytotoxicity in HepG2 cells - 8 hour (AID 1224890). Note: nearly all actives have a fitted effect of over 45% in size. Note: potency is the fitted concentration of half-maximal effect. The gist of the method: as §1
Experiment [10] can be described thus: qHTS assay to identify small molecule antagonists of the estrogen receptor alpha (ER-alpha) signaling pathway using the BG1 cell line in the presence of 0.1 nM 17-beta-estradiol - cell viability counter screen (AID 1259241). Note: nearly all actives have a fitted effect of over 40% in size. The gist of the method:
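Cytotoxicity counter-screen: live-cell protease activity measured by fluorescence (30 min reagent step) in the same wells. Cells were VM7Luc4E2 with endogenous ER-alpha and ERE-driven luciferase, treated 22 hr at 37C alongside 0.1 nM 17beta-estradiol final.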

As for `Cc1cc(C)cc(O)c1`, the Potency result in experiment [1], in experiment [2], in [3], in experiment [4], in experiment [5] and in experiment [6] was “inactive” in each case. In addition, the Potency result in experiment [7], in experiment [8] and in [9] was “inactive” throughout.

Consider `CC[N+](CC)(CC(=O)Nc1c(C)cccc1C)Cc1ccccc1`, for which the Potency result in [1], in experiment [2], in experiment [3], in experiment [4], in experiment [5] and in [6] was “inactive” throughout. Also, the Potency entry in experiment [7], in experiment [8] and in experiment [9] was “inactive” throughout.

Regarding `Cc1ccccc1Cl`, the Potency entry in experiment [1], in [2], in [3], in experiment [4], in [5] and in experiment [6] was “inactive” throughout. The Potency entry in experiment [7], in experiment [8] and in experiment [9] was “inactive” throughout.

Regarding `O=[N+]([O-])c1ccccc1C(F)(F)F`, the Potency result in [1], in experiment [2], in experiment [3], in experiment [4], in [5] and in [6] was “inactive” in each case. Further, the Potency result in experiment [7], in experiment [8] and in experiment [9] was “inactive” throughout.

As for `CCCCCCC(=O)O`, the Potency entry in experiment [1], in experiment [2], in experiment [3], in experiment [4], in experiment [5] and in experiment [6] was “inactive” each time. In addition, the Potency result in experiment [7], in experiment [8], in experiment [9] and in [10] was “inactive” each time.

Turning to `CCCCC(CC)COC(=O)c1ccc(C(=O)OCC(CC)CCCC)cc1` (stereo not drawn), the Potency result in experiment [1], in experiment [2], in experiment [3], in [4], in experiment [5] and in experiment [6] was “inactive” in each case. The Potency entry in experiment [7], in [8] and in experiment [9] was “inactive” in each case.

On to `C=C1C[C@]23C[C@@]1(O)CC[C@H]2[C@@]12C=C[C@H](O)[C@@](C)(C(=O)O1)[C@H]2[C@@H]3C(=O)O`, for which the Potency entry in experiment [1], in experiment [2], in [3], in [4], in [5] and in [6] was “inactive” each time. Besides, the Potency entry in experiment [7], in experiment [8], in experiment [9] and in experiment [10] was “inactive” each time.

With `C=C(CC(=O)O)C(=O)O`, the Potency entry in experiment [1], in experiment [2], in [3], in experiment [4], in experiment [5] and in [6] was “inactive” in each case. The Potency result in [7], in experiment [8], in experiment [9] and in experiment [10] was “inactive” throughout.

Consider `Nc1nc(N)c2nc(-c3ccccc3)c(N)nc2n1`, for which the Potency entry in experiment [1], in experiment [3], in experiment [4], in [5], in experiment [6] and in experiment [7] was “inactive” throughout. The Potency result in experiment [8] and in experiment [9] was “inactive” throughout. In experiment [2], the Potency was 49.5 µM (active) and 49 µM (active).

For `CC(=O)C(C)C`, the Potency entry in experiment [1], in [2], in experiment [3], in experiment [4], in experiment [5] and in experiment [6] was “inactive” each time. Moreover, the Potency result in [7], in [8] and in experiment [9] was “inactive” throughout.

On to `CCCCCNCCCCC`, for which the Potency entry in [1], in [2], in experiment [3], in experiment [4], in [5] and in [6] was “inactive” throughout. The Potency entry in [7], in experiment [8], in experiment [9] and in experiment [10] was “inactive” each time.

Turning to `CC(=O)c1nccs1`, the Potency entry in experiment [1], in experiment [2], in experiment [3], in experiment [4], in [5] and in [6] was “inactive” each time. Besides, the Potency result in experiment [7], in [8], in experiment [9] and in experiment [10] was “inactive” in each case.

Consider `CC(CN1c2ccccc2Sc2ccccc21)N(C)C` (stereo not drawn), for which the Potency result in experiment [1], in [3], in [4], in experiment [7] and in experiment [8] was “inactive” throughout. Also, the Potency in experiment [2] was 55.5 µM (active) and 49 µM (active) and 23.9 µM (active); in experiment [5], 39.3 µM (active) and 43.6 µM (active); in experiment [6], 24.8 µM (active); in experiment [9], “inactive and 54.9 µM (active)”.

`CC(=O)Nc1ccc(CC(=O)O)cc1`: the Potency entry in [1], in [2], in experiment [3], in experiment [4], in experiment [5] and in [6] was “inactive” throughout. Besides, the Potency result in [7], in [8] and in [9] was “inactive” throughout.

On to `O=[N+]([O-])c1cc(C(F)(F)F)ccc1Cl`, for which the Potency result in experiment [1], in experiment [2], in [3], in [4], in experiment [5] and in [6] was “inactive” in each case. Moreover, the Potency result in [7], in [8] and in experiment [9] was “inactive” each time.

With `CN1Cc2c(N)cccc2C(c2ccccc2)C1` (stereo not drawn), the Potency result in experiment [1], in [2], in [3], in experiment [4], in experiment [5] and in [6] was “inactive” each time. Besides, the Potency entry in experiment [7], in experiment [8] and in experiment [9] was “inactive” throughout.

Consider `COC(=O)CCCCC(=O)OC`, for which the Potency entry in experiment [1], in experiment [2], in [3], in [4], in experiment [5] and in experiment [6] was “inactive” throughout. In addition, the Potency entry in [7], in experiment [8], in experiment [9] and in [10] was “inactive” in each case.

As to `O=C1CCCCCCCCCCC1`, the Potency entry in experiment [1], in [2], in [3], in experiment [4], in [5] and in [6] was “inactive” throughout. Further, the Potency entry in experiment [7], in experiment [8] and in experiment [9] was “inactive” each time.
